Experimental data: the supplement of paper PMC12494721
Where a name gives a salt, the structure may show the parent alone. Unmarked numbers belong to inactive results.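 The calls were made as follows: for the amine columns active = adjusted P below 0.05 in both replicates with a change the same way and a mean fold change under 0.8 or over 1.25; inactive = the rest.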

What follows are compounds tested on Klebsiella aerogenes DSM 30053 (assay: fold change of Cadaverine concentration vs plate DMSO controls (fold change (ratio)); higher = more amine produced, active = hit call of the paper (significant change in both replicates, either direction)). Conditions: incubation time: 27 h, anaerobic, 37 °C.
Method in brief: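 Using LC–triple-quadrupole MS with dynamic MRM, amines were quantified against external calibration curves and corrected for drift within each batch. Samples were whole anaerobic mGAM cultures of four gut strains, grown 27 h at 37 °C from OD 0.1 before 1:1 dilution, extracted with cold acetonitrile/methanol containing 0.1% formic acid and centrifuged. Compounds were present at 20 µM final (sweeteners at 50 µM final). The numbers are fold changes versus plate DMSO controls, each the mean of 2 biological replicates.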
In the case of `CCCCCCCCCCCCCCCCCCCCCC(=O)Nc1ccn([C@@H]2O[C@H](CO)[C@@H](O)[C@@H]2O)c(=O)n1` [Enocitabine] (20 µM), the “fold change of Cadaverine concentration” value is reported as 1.02.
`COCC1=C(C(=O)OC(C)OC(=O)OC(C)C)N2C(=O)[C@@H](NC(=O)/C(=N\OC)c3csc(N)n3)[C@H]2SC1` (some centres undefined) [Cefpodoxime proxetil] (20 µM) was tested, and the “fold change of Cadaverine concentration” value was 0.986.
`COc1cccc2c1C(=O)c1c(O)c3c(c(O)c1C2=O)C[C@@](O)(C(=O)CO)C[C@@H]3O[C@H]1C[C@H](N)[C@@H](O)[C@H](C)O1` [Epirubicin hydrochloride] (20 µM) was tested, and the “fold change of Cadaverine concentration” value was 1.02.
For `CN1CCCN(C(c2ccccc2)c2ccc(Cl)cc2)CC1` (centres undefined) [Homochlorcyclizine dihydrochloride] (20 µM), the “fold change of Cadaverine concentration” value was 1.01.
In the case of `COc1ccc(/C=C/C(=O)Nc2ccccc2C(=O)O)cc1OC` [Tranilast] (20 µM), the “fold change of Cadaverine concentration” value is reported as 1.02.
For `CC(C)Nc1ncccn1` [Isaxonine] (20 µM), the “fold change of Cadaverine concentration” value was 1.01.
In the case of `CC(=O)N[C@@H](CS)C(=O)O` [Acetylcysteine] (20 µM), the “fold change of Cadaverine concentration” value is reported as 0.987.
With `C=C1C[C@@]23CC[C@H]4[C@@](C)(CCC[C@@]4(C)C(=O)O[C@@H]4O[C@H](CO)[C@@H](O)[C@H](O)[C@H]4O)[C@@H]2CC[C@]1(O[C@@H]1O[C@H](CO)[C@@H](O)[C@H](O)[C@H]1O[C@@H]1O[C@H](CO)[C@@H](O)[C@H](O)[C@H]1O)C3` [Stevioside] (50 µM) the “fold change of Cadaverine concentration” value was 1.1.
`Nc1ccc(S(=O)(=O)Nc2nccs2)cc1` [Sulfathiazole] (20 µM) was tested, and the “fold change of Cadaverine concentration” value was 1.01.
In the case of `CC(=O)OCC(=O)[C@@]1(O)CC[C@H]2[C@@H]3CCC4=CC(=O)C=C[C@]4(C)[C@@]3(F)[C@@H](O)C[C@@]21C` [Isoflupredone acetate] (20 µM), the “fold change of Cadaverine concentration” value is reported as 1.11.
In the case of `CC(=O)CCCCn1c(=O)c2c(ncn2C)n(C)c1=O` [Pentoxifylline] (20 µM), the “fold change of Cadaverine concentration” value is reported as 1.02.
In the case of `CCN(CC)CCOC(=O)C1(C2CCCCC2)CCCCC1` [Dicyclomine hydrochloride] (20 µM), the “fold change of Cadaverine concentration” value is reported as 1.
With `CC(=O)OCC(=O)[C@@]1(O)[C@H](C)C[C@H]2[C@@H]3CCC4=CC(=O)C=C[C@]4(C)[C@@]3(F)[C@@H](O)C[C@@]21C` [Dexamethasone acetate] (20 µM) the “fold change of Cadaverine concentration” value was 0.983.
With `Cc1nc2n(c(=O)c1CCN1CCC(c3noc4cc(F)ccc34)CC1)CCCC2O` (centres undefined) [Paliperidone] (20 µM) the “fold change of Cadaverine concentration” value was 0.986.
With `O=C(Nc1cccc2c(=O)cc(-c3nnn[nH]3)oc12)c1ccc(OCCCCc2ccccc2)cc1` [Pranlukast] (20 µM) the “fold change of Cadaverine concentration” value was 1.02.
`CCC(Cc1c(I)cc(I)c(N)c1I)C(=O)O` (centres undefined) [Iopanoic acid] (20 µM) was tested, and the “fold change of Cadaverine concentration” value was 0.985.
In the case of `C/C(=C\C(=O)OCCCCCCCCC(=O)O)C[C@@H]1OC[C@H](C[C@@H]2O[C@H]2[C@@H](C)[C@H](C)O)[C@@H](O)[C@H]1O` [Mupirocin] (20 µM), the “fold change of Cadaverine concentration” value is reported as 0.763 (active).
For `CC(Oc1c(Cl)cccc1Cl)C1=NCCN1` (centres undefined) [Lofexidine] (20 µM), the “fold change of Cadaverine concentration” value was 1.01.
`CCOc1ccc(NC(=O)CC(C)O)cc1` (centres undefined) [Bucetin] (20 µM) was tested, and the “fold change of Cadaverine concentration” value was 0.993.
In the case of `CN(C)CCc1c[nH]c2ccc(Cn3cncn3)cc12` [Rizatriptan benzoate] (20 µM), the “fold change of Cadaverine concentration” value is reported as 1.01.
`CC(C)OC(=O)C(C(=O)OC(C)C)=C1SC=CS1` [Malotilate] (20 µM) was tested, and the “fold change of Cadaverine concentration” value was 1.02.
For `CC1CS(=O)(=O)CCN1/N=C/c1ccc([N+](=O)[O-])o1` (centres undefined) [Nifurtimox] (20 µM), the “fold change of Cadaverine concentration” value was 0.998.
With `CC(=O)OCC(=O)[C@@]12OC3(CCCC3)O[C@@H]1C[C@H]1[C@@H]3CCC4=CC(=O)C=C[C@]4(C)[C@@]3(F)[C@@H](O)C[C@@]12C` [Amcinonide] (20 µM) the “fold change of Cadaverine concentration” value was 0.997.
`OC[C@H]1O[C@@H](c2ccc(Cl)c(Cc3ccc(O[C@H]4CCOC4)cc3)c2)[C@H](O)[C@@H](O)[C@@H]1O` [Empagliflozin] (20 µM) was tested, and the “fold change of Cadaverine concentration” value was 0.974.
For `CC(CN(C)C)CN1c2ccccc2Sc2ccccc21` (centres undefined) [Trimeprazine tartrate] (20 µM), the “fold change of Cadaverine concentration” value was 1.01.
With `CCC(=O)O[C@]1(C(=O)SCF)[C@H](C)C[C@H]2[C@@H]3C[C@H](F)C4=CC(=O)C=C[C@]4(C)[C@@]3(F)[C@@H](O)C[C@@]21C` [Fluticasone propionate] (20 µM) the “fold change of Cadaverine concentration” value was 1.01.
With `OC[C@H]1O[C@@H](n2cnc3cncnc32)[C@H](O)[C@@H]1O` [Nebularine] (20 µM) the “fold change of Cadaverine concentration” value was 0.998.
`C=C1[C@H](CO)[C@@H](O)C[C@@H]1n1cnc2c(=O)[nH]c(N)nc21` [Entecavir] (20 µM) was tested, and the “fold change of Cadaverine concentration” value was 0.985.
In the case of `O=C1CN(/N=C/c2ccc(-c3ccc([N+](=O)[O-])cc3)o2)C(=O)N1` [Dantrolene sodium salt] (20 µM), the “fold change of Cadaverine concentration” value is reported as 0.99.
`CN1CCCN=C1/C=C/c1cccs1` [Pyrantel tartrate] (20 µM) was tested, and the “fold change of Cadaverine concentration” value was 1.02.
`C[C@H](CCc1ccccc1)NC[C@H](O)c1ccc(O)c(C(N)=O)c1` [Dilevalol] (20 µM) was tested, and the “fold change of Cadaverine concentration” value was 1.01.
For `CN1CCC(=C2c3ccccc3CCc3sccc32)CC1` [Pizotifen malate] (20 µM), the “fold change of Cadaverine concentration” value was 0.994.
For `CCOC(=O)c1ccc(C#Cc2ccc3c(c2)C(C)(C)CCS3)nc1` [Tazarotene] (20 µM), the “fold change of Cadaverine concentration” value was 1.04.
For `CCC(=O)OCC(=O)[C@@]1(OC(=O)CC)[C@@H](C)C[C@H]2[C@@H]3CCC4=CC(=O)C=C[C@]4(C)[C@@]3(Cl)[C@@H](O)C[C@@]21C` [Beclomethasone dipropionate] (20 µM), the “fold change of Cadaverine concentration” value was 0.995.
`CC1=NN(c2ccccc2)C(=O)C1` [Edaravone] (20 µM) was tested, and the “fold change of Cadaverine concentration” value was 1.01.
`CO/N=C(\C(=O)N[C@@H]1C(=O)N2C(C(=O)OCOC(=O)C(C)(C)C)=C(/C=C\c3scnc3C)CS[C@H]12)c1csc(N)n1` [Cefditoren Pivoxil] (20 µM) was tested, and the “fold change of Cadaverine concentration” value was 1.05.
For `Nc1ncnc2c1ncn2[C@@H]1O[C@H](CO)[C@@H](O)[C@@H]1O` [Vidarabine] (20 µM), the “fold change of Cadaverine concentration” value was 0.989.
In the case of `O=C(O)c1ccccc1Nc1cccc(C(F)(F)F)c1` [Flufenamic acid] (20 µM), the “fold change of Cadaverine concentration” value is reported as 1.02.
For `CCc1ccc(CCOc2ccc(CC3SC(=O)NC3=O)cc2)nc1` (centres undefined) [Pioglitazone] (20 µM), the “fold change of Cadaverine concentration” value was 0.998.
